Common to all, as to test: NCI-60 one-dose screen, 48 h (100 = growth as untreated, 0 = no growth, -100 = all killed)
Holding throughout (settings): 10 µM unless noted

The test system of assay [1] is NCI-H23 lung.
Assay [2] concerns NCI-H226 lung.
Assay [3] has as its system NCI-H322M lung.
Assay [4] relates to HOP-62 NSCLC.
Assay [5] deals with NCI-H460 lung.
Assay [6] concerns HOP-92 NSCLC.
Assay [7] deals with NCI-H522 lung.
In assay [8] the test system is A549/ATCC NSCLC.
The subject of assay [9] is 786-0 renal.
The test system of assay [10] is COLO 205 colon.

Each structure is given as a SMILES string. The panel holds about 83,000 compounds, 20% with a hit somewhere; the sample as a whole holds those more often.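 Values shown are percent growth following 48 h exposure of cells in 96-well plates to a single concentration of compound; below 10 was considered active.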 Values without a mark were called inactive. The source made the active and inactive calls.

Take `CC(=O)N1C(=S)NC(=O)C1Cn1c(-c2ccccc2)nc2ccccc21` (centres undefined): the growth in assay [1] was 95.2%; in [2] it was 93.6%; in assay [3], 96.8%; in assay [4], 92.1%; in [5] it was 105%; in [6], 97.5%. The growth in assay [7] was 86.9%; in [8], 102%; in assay [9], 102%; in assay [10] it was 108%.
Take `C=CCSc1nc2ccccc2cc1/C=N/O`: the growth in [1] was 81.9%; in assay [2], 77.8%; in assay [3], 81.4%; in assay [4], 77.1%; in assay [5], 90.4%; in assay [6], 58.2%. The growth is 76.4% in [7], 92.5% in assay [8], 100% in assay [9] and 94.1% in [10].
With `CCN(CC)CCN1C(=O)c2c(c(C)c3c(oc4cc(O)ccc43)c2C)C1=O`, the growth in assay [1] is 92.7%; in [2] it was 29.2%; in [3], 89.1%; in assay [4], 93.1%; in assay [5], -69% (active); in assay [6], 72.1%. Also, the growth in assay [7] is -37.1% (active); in assay [8], -65.3% (active); in [9], -80.9% (active); in assay [10], 12.8%.
For `COc1cc(N=Nc2ccc(N)cc2)c(OC)cc1N=Nc1ccccc1.[Cl][Zn][Cl]`, the growth in assay [1] is 89%; in assay [2] it was 104%; in [3], 78.2%; in assay [4], 86.5%; in assay [5], 109%; in assay [6], 71.5%. Also, the growth is 108% in [7], 110% in assay [8], 110% in [9] and 102% in assay [10].
Regarding `O=c1c2c3c(sc2nc(N/N=C/c2ccc(Br)cc2)n1Cc1ccccc1)CCCC3`, the growth was 68.2% in assay [1]; 79.6% in [2]; 71.4% in assay [3]; 65.6% in assay [4]; 69.4% in [5]; 57.8% in [6]. For the same compound, the growth in assay [7] is 61.2%; in [8], 74.8%; in assay [9], 56.7%; in assay [10] it was 75.4%.
Take `N#Cc1c(-c2cccc(Cl)c2)cc(-c2cccc(Cl)c2)[nH]c1=O`: the growth in assay [1] is 79.8%; in [2] it was 94%; in assay [3], 87.2%; in assay [4], 71.3%; in [5], 77.1%; in [6], 44%. In addition, the growth in assay [7] was 64.4%; in assay [8], 61.9%; in assay [9], 87.6%; in [10], 108%.
For `COCCN(C(=O)c1ccc(F)cc1F)c1c(N)n(Cc2ccccc2)c(=O)[nH]c1=O`, the growth in [1] was 95.4%; in assay [2], 94.7%; in [3] it was 99.8%; in assay [4] it was 103%; in assay [5], 116%; in [6], 59.3%. The growth in assay [7] is 98.3%; in assay [8], 101%; in assay [9], 102%; in assay [10], 124%.
For the compound `C=C1C(=O)O[C@H]2[C@H]1CC/C(COC(=O)C(=O)c1cn(C)c3ccc(OC)cc13)=C\CC[C@@]1(C)O[C@@H]21`, the growth in assay [1] is -36.1% (active); in assay [2] it was -67.5% (active); in assay [3], -62.2% (active); in assay [4], -45.9% (active); in assay [5], -76.3% (active); in [6], -72.3% (active). The growth was -61.4% (active) in assay [7], -62% (active) in [8], -87.4% (active) in assay [9] and -57% (active) in assay [10].
With `O=C(NCCCNc1cc(-c2cn(-c3ccccc3)nc2-c2cccc(O)c2)ccn1)c1cccc(O)c1`, the growth in assay [1] is 67.3%; in assay [2], 86.6%; in assay [3] it was 111%; in assay [4], 85.3%; in assay [5], 69.6%; in assay [6] it was 57.2%. Further, the growth in assay [7] is 53%; in assay [8], 53.4%; in assay [9] it was 63.8%; in assay [10], 80.2%.
As for `N#C/C(=C\c1ccc(-c2ccccc2F)o1)c1nc(-c2ccco2)cs1`, the growth in assay [2] was 80.9%; in assay [3], 94.1%; in assay [4] it was 89%; in assay [5], 95.1%; in [6], 85.7%; in assay [7], 81.5%. Further, the growth in assay [8] is 99.1%; in assay [9] it was 104%; in assay [10], 99.6%.
